The panel holds about 79,000 compounds, 15% with a hit somewhere; the sample as a whole holds those more often. A number with no mark means an inactive call. Activity calls are given as the source filed them. Cut-off read from the data, not from the text of the source: active = growth inhibition above about 70%; inactive = the rest.
Assay: NCI Yeast Anticancer Drug Screen. Data for the bub3 strain (AID 167)
Conditions: S. cerevisiae bub3 mutant strain, stronger effect = higher value
Procedure: Growth inhibition of yeast strains with defined genetic alterations is measured as a screen for potential anti-cancer activity. Selected strains with alterations in DNA damage repair or cell cycle control were exposed to compounds and growth inhibition was measured relative to vehicle treated controls. The strain used in this assay is bub3

[1] = at 5.0 µM (retest, dose inferred, filed as 0.5)
[2] = at 50.0 µM (retest, dose inferred, filed as 5.0)

SMILES | growth inhibition (at 1.2 µM) | growth inhibition (at 3.7 µM) | growth inhibition [1] | growth inhibition (at 11.0 µM) | growth inhibition (at 33.0 µM) | growth inhibition [2] | growth inhibition (at 50.0 µM) | growth inhibition (at 100.0 µM)
O=C(Oc1ccc2c(c1)CN(Cc1ccccc1)CO2)c1ccccc1 | -4% | -2% | -6% | -29% | 31% | 46% | 72.7% (active) | 35%
CCCCCCOC(=O)NCCOC(=O)Nc1ccccc1 | 3% | 2% | 9% | 5% | 1% | -2% | 11.1% | 0%
COc1cc2ccnc(-c3c4ccccc4c(N)c4c(OC)c(OC)ccc34)c2cc1OC | -5% | 1% | -3% | 9% | -4% | -3% | 6.45% | 24%
O=C(O)Cc1cc(F)ccc1C(=O)O | -1% | -2% | 8% | 1% | 4% | 66% | 73.5% (active) | 17%
NC(=O)c1c([N+](=O)[O-])cc(C(F)(F)F)cc1[N+](=O)[O-] | -1% | -1% | 7% | 0% | -1% | 23% | 93.1% (active) | 5%
